From PubChem BioAssay AID717 (Columbia University Molecular Screening Center, 2007) come the findings set out here.

SMILES strings stand for the structures. Out of some 91,000 compounds screened, about 40 (0.04%) were called active. Cut-off read from the data, not from the text of the source: active = activation above about 37%; inactive = the rest. A selection follows.

The assay deals with Bifunctional epoxide hydrolase 2 (Homo sapiens) (UniProt P34913). Description: sEH enzyme activity enhancers – biochemical, human sEH, primary screen (AID 717). The note with it: purified human sEH enzymatic activity, activator screen; at 2 µM; active compounds read high.
Bifunctional epoxide hydrolase 2 (Homo sapiens), sequence (P34913 whole entry, looked up): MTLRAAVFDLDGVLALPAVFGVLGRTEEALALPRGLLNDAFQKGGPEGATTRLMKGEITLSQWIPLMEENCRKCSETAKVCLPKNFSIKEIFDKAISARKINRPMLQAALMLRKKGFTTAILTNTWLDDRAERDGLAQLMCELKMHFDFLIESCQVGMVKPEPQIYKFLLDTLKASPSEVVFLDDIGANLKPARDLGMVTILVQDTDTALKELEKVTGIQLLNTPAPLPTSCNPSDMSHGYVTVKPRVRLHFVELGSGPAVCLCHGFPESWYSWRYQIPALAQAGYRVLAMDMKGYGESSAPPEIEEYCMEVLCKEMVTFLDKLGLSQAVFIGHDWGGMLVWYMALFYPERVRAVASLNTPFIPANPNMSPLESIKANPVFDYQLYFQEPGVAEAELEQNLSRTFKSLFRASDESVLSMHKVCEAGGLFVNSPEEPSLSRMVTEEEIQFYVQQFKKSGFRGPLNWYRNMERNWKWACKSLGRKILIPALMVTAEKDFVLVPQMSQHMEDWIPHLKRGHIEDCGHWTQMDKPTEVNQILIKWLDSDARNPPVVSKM
With `CCC(=O)NC(NCC1CCCO1)C(Cl)(Cl)Cl` (centres undefined), the activation was 2.5% (inactive).

Take `O=C(CCc1ccc(S(=O)(=O)N2CCOCC2)cc1)Nc1ccc2ccccc2c1`: the activation was -20.5% (inactive). The result for `O=C(CCCOc1ccccc1)NCc1ccco1` reads -2.8% (inactive). The result for `COc1ccc(C(=O)N2CCc3cc(OC)c(OC)cc3C2c2cccc([N+](=O)[O-])c2)cc1` (centres undefined) reads 2.1% (inactive); that for `Cc1cc(-c2cccs2)nc(-n2cccc2)n1`, -0.3% (inactive).

For `CCN(CC)CCNc1ccc(Cl)cc1[N+](=O)[O-]`, the activation is -8.3% (inactive). With `Cc1ccccc1NC(=O)C(C)c1ccc(-c2ccccc2)c(F)c1` (centres undefined), the activation was -9.7% (inactive).

As for `CCOc1ccc(Nc2nc(Cc3nnc(SCC(=O)NC4CCCC4)n3C)cs2)cc1`, the activation is -12.4% (inactive). The result for `C=CCn1c(Cn2nnc3ccccc32)nnc1SCC(=O)N/N=C/c1cc(Br)cc(OC)c1O` reads -14.1% (inactive). `CC12c3ccccc3C(c3ccccc31)C1C(=O)N(Cc3cccnc3)C(=O)C12` (centres undefined): the activation is -9.7% (inactive). The same measure for `CNS(=O)(=O)c1cnccc1N1CCN(c2cccc(C)c2)CC1`: -13.7% (inactive).

As to `COc1ccc(Cl)cc1NC(=O)CN(C)C(=O)CNC(=O)C12CC3CC(CC(C3)C1)C2`, the activation was -13.2% (inactive). Regarding `Cc1ccccc1C(=O)N1CCC(C(=O)Nc2ccc(S(=O)(=O)N(C)C(C)C)cc2)CC1`, the activation is -83.3% (inactive).

In the case of `Nc1c(-c2ccc(F)cc2)cnc2ncnn12`, the activation was -1.1% (inactive). Consider `COC(=O)c1ccc(C(=O)OC)c(NC(=S)N2CCCCC2)c1`, for which the activation is 1.5% (inactive).

As for `O=C(CSc1nc2ccccc2o1)N1c2ccccc2Sc2ccc(Cl)cc21`, the activation is 6.7% (inactive). Regarding `Cc1ccccc1OCc1nnc(SCC(=O)N2c3ccccc3Sc3ccc(Cl)cc32)o1`, the activation was 1% (inactive).

On to `COc1ccc(CCNC(=O)COC(=O)c2ccc[nH]c2=O)cc1`, for which the activation is 3.2% (inactive).

As to `CC1CC(C)CN(C/C=C/c2ccccc2[N+](=O)[O-])C1` (centres undefined), the activation was -2.6% (inactive).

`O=C(CSCc1ccc([N+](=O)[O-])cc1)NCCSCc1ccccc1`: the activation is -17.4% (inactive). For the molecule `O=C1c2ccccc2C(=O)c2c1cccc2N1CCN(Cc2ccccc2)CC1`, the activation is 33.6% (inactive). The same measure for `O=S(=O)(c1ccc(F)cc1)n1ccc(-c2cnc(-c3ccccc3)s2)n1`: 8.1% (inactive); for `O=c1[nH]n(-c2cccc(Cl)c2)c2ncccc12`: 0.8% (inactive); for `CC(=O)Nc1ccccc1C(=O)C(=O)Nc1ccc(F)cc1`: 21.4% (inactive). On to `Cc1noc(C)c1C(=O)N(CC(=O)NC1CCCC1)Cc1ccccc1F`, for which the activation was 5.6% (inactive).

Take `COc1cccc(NC(=O)C2c3cc(OC)c(OC)cc3C(=O)N(C)C2c2cccnc2)c1` (centres undefined): the activation was 4.9% (inactive). On to `Cc1cccc(-n2cnc(C(=O)Nc3cccnc3)c2)n1`, for which the activation is 7.2% (inactive). The same measure for `CC(C)C(NS(=O)(=O)c1cccs1)C(=O)Nc1nc(C(C)(C)C)cs1` (centres undefined): -6% (inactive); for `c1ccc2c(C[n+]3csc4ccccc43)cccc2c1`: 12.2% (inactive); for `c1ccc(-c2ccnc3nc(-n4cccc4)nn23)cc1`: 3.1% (inactive). The same measure for `COc1cccc(/C=N/NC(=O)C(=O)N2CCCC2)c1`: 7.2% (inactive). The same measure for `CC(C)CC(=O)N1CCC(O)(CS(=O)(=O)Cc2ccccc2)CC1`: 0.4% (inactive).

As for `NC(=O)COc1ccc(/C=N/NC(=O)C2CCCN2S(=O)(=O)c2ccc(Cl)cc2)cc1` (centres undefined), the activation is -1.2% (inactive). The same measure for `O=C(O)COc1ccc(-c2nccc(-c3cccs3)n2)cc1`: -9.3% (inactive); for `O=C(CSc1ncnc2c1cnn2CCc1ccccc1)Nc1ccc(F)cc1`: -20.6% (inactive); for `CN(C)/C=C(\C#N)C(=O)c1cccnc1Oc1ccc(F)cc1F`: -10.7% (inactive).

Take `Cc1ccc2c(c1)-c1c(ssc1=S)C(C)(C)N2C(=O)CN1C(=O)c2ccccc2C1=O`: the activation is 25.4% (inactive).

`Cn1nc([N+](=O)[O-])nc1Sc1ccc(C(C)(C)C)cc1`: the activation was -5.2% (inactive). `Cc1sc(NC(=S)NC(=O)c2cccs2)nc1-c1ccc(CC(C)C)cc1`: the activation is 17.5% (inactive). For the molecule `Cc1ccc(C)c(NC(=O)C2Cc3ccccc3CN2C(=O)OCc2ccccc2)c1` (centres undefined), the activation is 7.9% (inactive). The result for `COC(=O)c1c(-c2cccs2)csc1NC(=O)CSc1ncnc2sc(C)c(C)c12` reads -7% (inactive); that for `Cc1cc([N+](=O)[O-])ccc1NCc1cccc([N+](=O)[O-])c1`, 2.8% (inactive); that for `O=S(=O)(/N=C(/Nc1ccccn1)c1ccccc1)c1ccc(Cl)cc1`, -19.7% (inactive). `N/C(=N\OC(=O)c1cc(-c2ccccc2)nc2ccccc12)c1ccncc1`: the activation was 3% (inactive).

As for `Cc1cc2cc3c(N)[nH]nc3nc2cc1C`, the activation was -5.4% (inactive). With `O=C(/C=C/c1cccs1)c1cc(Cl)ccc1OC(=O)N1CCOCC1`, the activation is 7.4% (inactive). In the case of `O=C(O)c1ccccc1NC(=S)NC(NC(=O)c1ccccc1[N+](=O)[O-])C(Cl)(Cl)Cl` (centres undefined), the activation was -9.3% (inactive). The result for `Cc1c(Br)c([N+](=O)[O-])nn1C(C)C(=O)Nc1nccs1` (centres undefined) reads 6.6% (inactive); that for `CN(C)/C=C/C(=O)c1ccccc1F`, -11.3% (inactive). The result for `COC(=O)CN(C(=S)Nc1ccc(Cl)cc1)C1CC(=O)N(c2ccc(OC)cc2)C1=O` (centres undefined) reads -11.8% (inactive). The result for `Cc1ccc(-c2nnc(C)c(N3CC(C)OC(C)C3)n2)cc1` (centres undefined) reads -0.3% (inactive); that for `COc1ccc(-c2c(C(C)=O)c(C)nc3sc4c(=O)n(-c5ccc(C)cc5)nnc4c23)cc1`, -1.9% (inactive).

Turning to `O=C(ON=C1CCN(S(=O)(=O)c2ccccc2)CC1)c1ccc(Cl)cc1`, the activation was 0.1% (inactive). For the molecule `N#C/C(=C(/O)Cc1cccc2ccccc12)c1nc2ccccc2s1`, the activation is 13.6% (inactive). Take `NS(=O)(=O)c1ccc(Nc2nc(-c3ccccc3)cs2)cc1`: the activation was -4.9% (inactive).

Turning to `CS(=O)(=O)N(CC(=O)Nc1ccc(F)cc1F)c1cccc([N+](=O)[O-])c1`, the activation is -2.8% (inactive). The same measure for `O=C(Nc1cc(C(F)(F)F)ccc1Cl)c1cc2nc3c(c(C(F)(F)F)n2n1)CCCC3`: -7.1% (inactive); for `COc1ccc(/C=C2\CCCC3C2=NN(C(=O)c2scnc2C)C3c2ccc(OC)cc2)cc1` (centres undefined): 12.7% (inactive). The same measure for `O=C(c1ccccc1)C(Cn1cncn1)C(Sc1ccccc1)c1ccccc1` (centres undefined): 3.9% (inactive). With `Cc1nc(SCC(=O)N2CC(=O)Nc3ccccc32)c2c(C)c(C)sc2n1`, the activation is -1.1% (inactive). Consider `COc1ccc(Cc2nnc(SCC(=O)c3cccc([N+](=O)[O-])c3)n2C)cc1`, for which the activation was 16.7% (inactive). The result for `O=C(Nc1ccc2c(c1)OCCO2)c1ccc(Cl)c(S(=O)(=O)N2CCCCC2)c1` reads -77.7% (inactive).

As to `CCCCNC(=O)C(=O)c1ccccc1NC(C)=O`, the activation is -0.9% (inactive).

Turning to `CC(C)(CCl)C(=O)Nc1ccc(Sc2ccc(F)cc2)cc1`, the activation was -29.2% (inactive). With `O=C(CCNS(=O)(=O)c1ccccc1C(F)(F)F)NCc1ccc2c(c1)OCO2`, the activation was 3.4% (inactive). The result for `COCCCNCC(=O)Nc1sc(C)c(C)c1C(=O)OC` reads -1% (inactive); that for `Cc1ccc(CNC(=O)C2CC(c3ccccc3[N+](=O)[O-])=NO2)o1` (centres undefined), 1.1% (inactive); that for `Cc1c(NC(=O)CCCOc2ccccc2)cccc1[N+](=O)[O-]`, -9.6% (inactive). For `CCC(C)n1c(-c2cc(OC)c(OC)c(OC)c2)nc2nc3ccccc3nc21` (centres undefined), the activation is 0.8% (inactive). The result for `COc1cc(C(=S)N2CCOCC2)cc(OC)c1OC(=O)c1cc([N+](=O)[O-])c(C)c([N+](=O)[O-])c1` reads -3.8% (inactive). On to `COc1ccc(/C=C(/NC(=O)c2ccc(C)cc2)c2nc3ccccc3[nH]2)cc1OC`, for which the activation was 4.1% (inactive).

Regarding `O=C(O)c1ccccc1-c1ccccc1C(=O)Nc1cccc2ccccc12`, the activation was 6.9% (inactive). Take `O=C(Nc1nnc(CCOCCOCCc2nnc(NC(=O)c3ccco3)s2)s1)c1ccco1`: the activation was -12% (inactive). Turning to `CCn1c(SCc2ccc(C)cc2)nnc1-c1nn(-c2ccccc2)ccc1=O`, the activation is 17.2% (inactive).

On to `CC(Oc1ccc(F)cc1F)C(=O)/C=C/N(C)C` (centres undefined), for which the activation was 0.5% (inactive). The same measure for `CCOC(=O)C1=C(C)Nc2sc(C(=O)c3ccc(Br)cc3)c(N)c2C1c1ccc(C(=O)OC)cc1` (centres undefined): -3.6% (inactive); for `Cc1cc([N+](=O)[O-])c(NC2CCCCC2)c([N+](=O)[O-])c1`: 3.5% (inactive). Consider `O=C(NCCc1ccccn1)c1cc(C(=O)C2CCCCC2)c[nH]1`, for which the activation is 9.3% (inactive). Take `CC(C)c1cc(C(N)=O)c(NC(=O)c2cccc(COc3ccc(Br)cc3)c2)s1`: the activation is -3.7% (inactive). The same measure for `Cc1ccc(NC(=S)NC2CCCC2)cc1`: -29.3% (inactive).

For the molecule `COC(=O)c1ccccc1OCC(=O)N1CCN(c2ccc(Cl)cc2)CC1`, the activation was -44.9% (inactive). The same measure for `C=CCNc1cnn(-c2ccc(C)cc2)c(=O)c1Cl`: 0.5% (inactive); for `CCc1cccc2c(C=C(C#N)C#N)cn(CC(=O)N3CCCCC3)c12`: 5% (inactive).

Turning to `COCCCn1c(SCc2cccc(OC)c2)nc2cc(OC)c(OC)cc2c1=N`, the activation is -5.2% (inactive).

Turning to `C=CCNC(=O)c1sc(SC)cc1-c1ccc(Cl)cc1`, the activation is 14.9% (inactive).

Take `O=C(O)/C=C/C(=O)Nc1ccc(F)cc1F`: the activation is 6.8% (inactive). The same measure for `C/C(=N\NS(=O)(=O)c1cccc([N+](=O)[O-])c1)c1cc2ccccc2o1`: -6% (inactive). On to `COc1cccc(/C=N/NC(=O)c2cccc([N+](=O)[O-])c2)c1OS(=O)(=O)c1ccc(C)cc1`, for which the activation was -13.5% (inactive).

Take `CCC(=O)OCc1c(C(F)(F)F)nn(C)c1Oc1cccc(C(F)(F)F)c1`: the activation was -5.9% (inactive). The same measure for `Cc1nn(CC(=O)Nc2nc3ccccc3s2)c(C)c1[N+](=O)[O-]`: 8% (inactive). The same measure for `O=C(Cn1cncn1)N/N=C/c1c2ccccc2cc2ccccc12`: -1.1% (inactive); for `CONC(=O)c1cc(OCC(F)(F)F)ccc1OCC(F)(F)F`: -7.2% (inactive). `CC(=O)NS(=O)(=O)c1ccc(NC(=O)/C=C/c2ccccc2Cl)cc1`: the activation was -14.4% (inactive). Turning to `Cc1ccc(N2CCN(/N=C/c3cccs3)CC2)cc1`, the activation was 1.6% (inactive).

For `CC(C)(C)NC(=O)NC(=O)COC(=O)CCC1CCCCC1`, the activation was -0.5% (inactive). `Cc1cc2c(cc1C)N(C(=O)CN1C(=O)c3ccccc3C1=O)C(C)(C)c1ssc(=S)c1-2`: the activation was 18.1% (inactive). The result for `O=C(NCc1cccnc1)c1cccnc1Sc1ccc(Cl)cc1` reads 17.3% (inactive); that for `N/C(=N\OC(=O)CCc1ccccc1)c1ccc(Cl)cc1`, 10.5% (inactive). Turning to `CC1CCN(C(NC(=O)c2ccco2)C(=O)c2ccccc2)CC1` (centres undefined), the activation was -0.4% (inactive).

Turning to `CCCCCCCCOC1OC(CO)C(O)C(O)C1NC(C)=O` (centres undefined), the activation is -6.6% (inactive). The same measure for `O=C(CSc1ccccc1)Nc1ccc(NC(=O)c2ccco2)cc1`: -17.6% (inactive). The result for `CC(=O)c1cnn(-c2cc(Oc3ccc(F)cc3)ncn2)c1C` reads 7.1% (inactive); that for `O=C(NCCCCCCCCCNC(=O)C(F)(F)F)C(F)(F)F`, -6.7% (inactive). The same measure for `O=C(Nc1ccn(Cc2ccccc2F)n1)c1ccc(COc2ccc(Cl)cc2Cl)o1`: -1.7% (inactive).
